Measurements published in ChEMBL document CHEMBL1157539, “Thousands of chemical starting points for antimalarial lead identification” (Nature, 2010).

How the values were obtained:
Format in all cases: functional
Plasmodium falciparum [1] = assay: GSK_TCMDC: Inhibition of Plasmodium falciparum 3D7 in whole red blood cells, using parasite LDH activity as an index of growth. Test compounds present at 2uM
Plasmodium falciparum [2] = assay: GSK_TCMDC: Inhibition of Plasmodium falciparum Dd2 in whole red blood cells, using parasite LDH activity as an index of growth. Test compounds present at 2uM
HepG2 = assay: GSK_TCMDC: Percent inhibition of human HepG2 cell line. Test compounds present at 10uM.

| SMILES | Inhibition (Plasmodium falciparum [1]) | Inhibition (Plasmodium falciparum [2]) | Inhibition (HepG2) |
| --- | --- | --- | --- |
| Cc1nc(N)nc(N)c1OCc1cccc2ccccc12.Cl | 96% | 11% | 63% |
| CCc1ccc(CN2CCCCC(NC(=O)c3cc(-c4ccccc4F)cs3)C2)cc1.O=C(O)C(F)(F)F (stereo unspecified) | 87% | 12% | 25% |
| CC(C)COc1ccc(Cl)cc1Cc1ccc(-c2nc3cnc4ccccc4c3[nH]2)o1 | 87% | 26% | 21% |
| CCc1cn2c3c(cc(C(=O)N[C@@H](Cc4cc(F)cc(F)c4)[C@H](O)CNC4CCOCC4)cc13)N(C)S(=O)(=O)CC2.O=CO | 98% | 98% | 1% |
| Cc1cc(N[C@@H](Cc2ccccc2)C(=O)NCCc2ccccc2)nc(NCCOc2ccccc2)n1.O=C(O)C(F)(F)F | 95% | 14% | 10% |
| COc1ccc(CN2CCC(CNCc3cccc(-c4ccccc4)c3)CC2)cc1.O=C(O)C(F)(F)F | 100% | 92% | 96% |
| CN1CCN(c2ccnc3ccc(NC(=O)Nc4cccc(C#N)c4)cc23)CC1 | 99% | 96% | 11% |
| COc1ccc2nccc(NCC3(O)CCC(NCc4cc5c(cn4)OCCO5)CC3)c2n1.Cl (stereo unspecified) | 99% | 23% | 15% |
| CCOC(=O)[C@H](Cc1cccc2ccccc12)NC(=O)[C@H](CCC(=O)OC(C)(C)C)NC(=O)c1ccc(N(C)Cc2cnc3nc(N)nc(N)c3n2)cc1 | 93% | 96% | 66% |
| Cc1cccc2nc(-c3ccc(-c4cccc(NC(=O)CN5CCN(C)CC5)c4)s3)[nH]c12 | 96% | 51% | 7% |
| CNC(=O)c1cnc(Nc2ccc(OCC(O)CN(C)C)cc2)nc1Nc1cccc(OC)c1.O=C(O)C(F)(F)F (stereo unspecified) | 100% | 97% | 31% |
| CNC(=O)c1ccccc1Nc1nc(Nc2cccc(CS(C)(=O)=O)c2)ncc1C.O=CO | 97% | 95% | 74% |
| Cc1ccc(Nc2ccnc(Nc3ccc(F)c(Cl)c3)n2)cc1O.Cl | 100% | 52% | 9% |
| CCOc1cc2ncnc(Nc3cc(Cl)c(Cl)c(Cl)c3)c2cc1OCC.Cl | 100% | 98% | 11% |
| CN(c1ccc2c(c1)nc(Nc1cc(C(C)(C)C)on1)n2C)c1ccnc(Nc2ccc(CS(C)(=O)=O)cc2)n1 | 89% | 13% | 77% |
| Cc1nc2nc(N)nc(N)c2c(C)c1Cc1cccs1.Cl | 95% | 2% | 66% |
| CN1CCN(c2cc3c(cc2Cl)CCN3C(=O)Cc2ccc(Cl)c(NC(=O)Nc3cccc([N+](=O)[O-])c3)c2)CC1 | 99% | 51% | 0% |
| CCN(CC)CCCCNc1cc(-c2[nH]c(-c3c(Cl)cccc3Cl)nc2-c2ccc3cc(OC)ccc3c2)ccn1.O=C(O)C(F)(F)F | 95% | 93% | 23% |
| COc1ccc(-c2ccc(S(=O)(=O)Nc3cc4c(cc3OC(C)C)CCNCC4)cc2)cc1.Cl | 86% | 0% | 16% |
| Cc1cc(N[C@@H](CC(C)C)C(=O)NCc2cccc(F)c2)nc(NCC2CCCCC2)n1.O=C(O)C(F)(F)F | 99% | 70% | 3% |
| O=C(/C=C/c1ccc(Cl)c(Cl)c1)N1CCC(CCN2CCC(c3c[nH]c4ccncc34)CC2)CC1 | 100% | 70% | 13% |
| CC(C)c1sc(N2CCN(C)CC2)nc1C(=O)NCCc1ccc(Br)cc1.O=C(O)C(F)(F)F | 89% | 60% | 0% |
| O=C(Nc1ccc(CCNCc2ccccc2)cc1)Nc1ccc(OC(F)(F)F)cc1.O=C(O)C(F)(F)F | 100% | 22% | 0% |
| COc1ccc(NC(=O)c2ccc(Br)c(C)c2)cc1N1CCN(CCCc2c[nH]c3ccccc23)CC1 | 100% | 64% | 21% |
| CN1CCN(CCCN(Cc2ccc(-c3ccc(CNCCc4ccccc4)cc3)cc2)C(=O)c2cccs2)CC1.O=C(O)C(F)(F)F | 98% | 78% | 32% |
| CNCCNCc1cccc(-c2ccc(-c3nc4cc(C(F)(F)F)ccc4[nH]3)cc2)c1.O=C(O)C(F)(F)F | 100% | 92% | 21% |
| CCc1cc(-c2onc(C)c2-c2cc3ccccc3o2)c(O)cc1OC | 95% | 33% | 48% |
